Nine compounds from PubChem BioAssay (Tox21) can be followed below.

Test [1] can be described thus: qHTS assay to identify small molecule antagonists of the estrogen related receptor (ERR) signaling pathway from Tox21 library - cell viability counter screen (AID 1224834). Note: nearly all actives have a fitted effect of over 30% in size. Note: potency is the fitted concentration of half-maximal effect. The method, boiled down:
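Multiplexed viability counter screen in ERR cells: 17.5 h compound exposure at 37 C, CellTiter-Fluor added, 30 min at 37 C/5% CO2, fluorescence read.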
On the technique in general: In qHTS, concentration-response curves come from the screen itself.

Test [2] addresses Luciferin 4-monooxygenase (Photinus pyralis) (UniProt P08659). In words: qHTS assay to identify small molecule inhibitors of firefly luciferase (AID 1224835). Note: nearly all actives have a fitted effect of over 25% in size. In outline:
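Quantitative HTS format; KM concentrations of both substrates. Purified P. pyralis FLuc activity quantified from luminescence images.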

Test [3] in a line: qHTS assay to identify small molecule agonists of the constitutive androstane receptor (CAR) signaling pathway - cell viability counter screen (AID 1224836). Note: nearly all actives have a fitted effect of over 45% in size. In outline:
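Compound titrations (15 concentrations) went onto HepG2-CYP2B6-hCAR cells 4 h after seeding, alongside PK11195 at a final 0.75 uM; a 23 h, 37 C/5% CO2 incubation preceded CellTiter-Fluor viability measurement.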

The nature of test [4]: qHTS assay to identify small molecule antagonists of the constitutive androstane receptor (CAR) signaling pathway - cell viability counter screen (AID 1224837). Note: nearly all actives have a fitted effect of over 45% in size. Note: potency is the fitted concentration of half-maximal effect. The method, boiled down:
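Read-out: CellTiter-Fluor fluorescence after 23 hr at 37 C/5% CO2. Cells: HepG2 double-stable for hCAR and CYP2B6-2.2kb. Compounds tested at 15 concentrations in the presence of CITCO, final concentration 50 nM.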

Test [5] can be described thus: qHTS assay to identify small molecule antagonists of the estrogen related receptor signaling pathway with the pleiotropic PPARgamma coactivator (PGC) from Tox21 10K library - cell viability counter screen (AID 1224840; active = well fitted cell-killing curve with a large enough effect in the repeat runs, not every such curve was filed as active; note: nearly all actives have a fitted effect of over 40% in size; note: potency is the fitted concentration of half-maximal effect). In outline:
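Fluorescence read-out of CellTiter-Fluor viability reagent, added after cells had been exposed to compound in DMSO for 17.5 h at 37 C; 30 min development at 37 C/5% CO2. Cells: PGC/ERR line, 2,000/well.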

Test [6] deals with Thyrotropin receptor (Homo sapiens) (UniProt P16473). In words: qHTS assay to identify small molecule agonists of the thyroid stimulating hormone receptor (TSHR) signaling pathway (AID 1224843; calls by dose curve; note: nearly all actives have a fitted effect of over 45% in size). The method, boiled down:
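Using 15 concentrations per compound in triplicate, cAMP production was monitored in TSHR-HEK293 cells after 30 min compound incubation at RT; HTRF reagents followed, with fluorescence intensity recorded after 1 h.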

Test [7] is described as follows: qHTS assay to identify small molecule agonists of H2AX (AID 1224845; active = well fitted activation curve with a large enough effect in the signal ratio in the repeat runs, not every such curve was filed as active; the % refers to the signal ratio). In outline: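 Wild-type CHO-K1 cells plated overnight, then exposed 3 hr at 37C to compounds at 15 concentrations (0.76% DMSO). Lysed, then HTRF anti-pH2AX(S139)-cryptate/anti-H2AX-d2 detection after 24 hr at room temperature; emissions 665 and 620 nm.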
Test [8] in a line: qHTS assay to identify small molecule agonists of the hypoxia (HIF-1) signaling pathway (AID 1224846; active = well fitted activation curve with a large enough effect in the signal ratio in the repeat runs, not every such curve was filed as active; the % refers to the signal ratio). In outline:
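Beta-lactamase FRET read-out (CCF4-AM substrate) from ME-180 cells carrying an HRE-driven bla reporter, after 17 hrs compound exposure at 37C/5% CO2. Cells were seeded at 2,000 per well in 0.5% dialyzed FBS medium and preincubated 5 hrs.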

The nature of test [9]: qHTS assay to identify small molecule agonists of H2AX - cell viability counter screen (AID 1224847; calls by dose curve; note: nearly all actives have a fitted effect of over 30% in size; note: potency is the fitted concentration of half-maximal effect). In outline:
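Read-out: CellTiter-Glo luminescence, 30 min RT. Cells: wild-type CHO-K1, 1000/well, 10% FBS, plated overnight at 37C. Treatment: 15 concentrations, 3 hr, 37C, 0.76% DMSO.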

Test [10] can be described thus: qHTS RealTime-Glo MT Cell Viability Assay in HepG2 cells - 24 hour (AID 1224867). Note: nearly all actives have a fitted effect of over 50% in size. In outline: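 Compound treatment began 5 h after plating HepG2 cells (600/well) with NanoLuc luciferase and prosubstrate. Plates stayed at 37 C for 40 h; luminescence was captured at six time points, 0 h through 40 h.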
Test [11] in a line: qHTS RealTime-Glo MT Cell Viability Assay in HEK293 cells - 32 hour (AID 1224868). Note: nearly all actives have a fitted effect of over 50% in size. Note: potency is the fitted concentration of half-maximal effect. In outline:
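Quantitative high-throughput screen of the Tox21 10K library in HEK293: cells and RealTime-Glo reagents plated together, compound added at 5 h, luminescence monitored through 40 h at 37 C.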

The nature of test [12]: qHTS assay to identify small molecule agonists of the hypoxia (HIF-1) signaling pathway - cell viability counter screen (AID 1224844; calls by dose curve; note: nearly all actives have a fitted effect of over 50% in size). In outline:
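CellTiter-Glo luminescence read-out, 30 min RT, taken in the same wells as the beta-lactamase HRE reporter assay; HRE-bla ME-180 cells, 0.5% dialyzed FBS, 17 hr compound treatment at 37C, 5% CO2.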

Test [13] in a line: A CellTox Green Cytotoxicity Assay to monitor cytotoxicity in HEK293 cells - 0 hour (AID 1224869). Note: nearly all actives have a fitted effect of over 50% in size. In outline: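 Read-out: fluorescence of a cell-impermeant cyanine dye staining DNA of dead cells, proportional to cytotoxicity. HEK293, 600 cells/well with reagent, compound (23 nL DMSO) added after 5 h; reads at 0, 8, 16, 24, 32, 40 h.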
Test [14] has as its target Nuclear receptor subfamily 1 group I member 3 (Homo sapiens) (UniProt Q14994). In words: qHTS assay to identify small molecule agonists of the constitutive androstane receptor (CAR) signaling pathway (AID 1224839).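 For activation: HepG2 cells stably carrying human CAR and a CYP2B6 luciferase reporter.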 Note: nearly all actives have a fitted effect of over 15% in size. Note: potency is the fitted concentration of half-maximal effect. In outline: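 In this screen, CAR-driven CYP2B6 promoter activity is measured by luminescence in HepG2-CYP2B6-hCAR cells after 24 h with test compounds and 0.75 uM PK11195 (final concentration).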

Test [15] in a line: qHTS assay to identify small molecule antagonists of the estrogen related receptor signaling pathway with the pleiotropic PPARgamma coactivator (PGC) from Tox21 10K library (AID 1224841; call rule not given here; note: potency is the fitted concentration of half-maximal effect). The method, boiled down:
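Luminescence read-out (One-Glo luciferase reagent, 30 min at room temperature) from PGC/ERR cells exposed to DMSO-dissolved test compounds for 18 h at 37 C; cells, 2,000 per well, had been preincubated 6 h before compound transfer.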

The nature of test [16]: qHTS assay to identify small molecule agonists of the estrogen related receptor signaling pathway with the pleiotropic PPARgamma coactivator (PGC) from Tox21 10K library (AID 1224842). Note: nearly all actives have a fitted effect of over 15% in size. In outline:
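PGC/ERR reporter cells (NTP line) were seeded 2,000 per well, rested 6 h at 37 C/5% CO2, then pin-dosed with compounds in DMSO for 18 h at 37 C; luciferase read by One-Glo luminescence after 30 min at room temperature.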

The nature of test [17]: qHTS assay to identify small molecule antagonists of the estrogen related receptor (ERR) signaling pathway from Tox21 library (AID 1224848). Note: nearly all actives have a fitted effect of over 50% in size. Note: potency is the fitted concentration of half-maximal effect. In outline:
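Tox21 10K compounds in DMSO tested for ERR pathway antagonism in NTP's ERR cell line; 18 h, 37 C exposure; ONE-Glo luminescence.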

Test [18] in a line: qHTS assay to identify small molecule agonists of the estrogen related receptor (ERR) signaling pathway from Tox21 library (AID 1224849; calls by dose curve; note: nearly all actives have a fitted effect of over 15% in size). As to conditions: ERR reporter cell line, ONE-Glo luciferase, 18 h; at 92.4 µM (top of the series) unless noted. The method, boiled down: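 Luminescence readout (ONE-Glo, 30 min RT) after 18 h compound exposure at 37 C of NTP-supplied ERR reporter cells; cells were plated 6 h before compound addition by pin tool.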

The target in test [19] is Nuclear receptor subfamily 1 group I member 3 (Homo sapiens) (UniProt Q14994). In words: qHTS assay to identify small molecule antagonists of the constitutive androstane receptor (CAR) signaling pathway (AID 1224838).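 Note: HepG2 cells stably expressing hCAR with CYP2B6 luciferase reporter stimulated by CITCO; nearly all actives have a fitted effect of over 40% in size.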 Note: potency is the fitted concentration of half-maximal effect. The method, boiled down: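 Read-out: ONE-Glo luciferase luminescence after 30 min at room temperature. HepG2-CYP2B6-hCAR double-stable cells, compounds in 15-point titration plus 50 nM CITCO final, 24 h at 37 C/5% CO2.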
Nuclear receptor subfamily 1 group I member 3 (Homo sapiens), sequence (Q14994 whole entry, looked up): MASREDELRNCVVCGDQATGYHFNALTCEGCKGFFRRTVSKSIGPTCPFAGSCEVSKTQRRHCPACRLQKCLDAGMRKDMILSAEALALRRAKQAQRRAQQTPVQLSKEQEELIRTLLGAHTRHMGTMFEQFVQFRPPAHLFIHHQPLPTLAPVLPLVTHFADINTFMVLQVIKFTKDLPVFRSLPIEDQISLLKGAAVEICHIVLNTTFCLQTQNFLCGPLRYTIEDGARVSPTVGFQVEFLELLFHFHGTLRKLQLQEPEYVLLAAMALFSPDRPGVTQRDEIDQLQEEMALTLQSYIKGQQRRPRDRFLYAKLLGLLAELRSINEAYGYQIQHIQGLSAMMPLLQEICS

The structures appear in SMILES notation. Several values for one entry are separate records, joined by “and”; a condition that tells them apart may be missing. Equal values may be shown once. Results filed as inconclusive are left out. A structure can be active in one record and inactive in another. Activity calls are given as the source filed them. Unless noted, calls come from the whole dose curve; as a rule, active = well fitted curve in the direction sought with a large enough effect in the repeat runs; inconclusive = weak or mixed curves; inactive = no such curve, though single readings can be large; an effect the other way counts as inactive or inconclusive.
% is set by controls: 0 for no effect and ±100 for the full control effect.

Luciferin 4-monooxygenase (Photinus pyralis), sequence (P08659 whole entry, looked up): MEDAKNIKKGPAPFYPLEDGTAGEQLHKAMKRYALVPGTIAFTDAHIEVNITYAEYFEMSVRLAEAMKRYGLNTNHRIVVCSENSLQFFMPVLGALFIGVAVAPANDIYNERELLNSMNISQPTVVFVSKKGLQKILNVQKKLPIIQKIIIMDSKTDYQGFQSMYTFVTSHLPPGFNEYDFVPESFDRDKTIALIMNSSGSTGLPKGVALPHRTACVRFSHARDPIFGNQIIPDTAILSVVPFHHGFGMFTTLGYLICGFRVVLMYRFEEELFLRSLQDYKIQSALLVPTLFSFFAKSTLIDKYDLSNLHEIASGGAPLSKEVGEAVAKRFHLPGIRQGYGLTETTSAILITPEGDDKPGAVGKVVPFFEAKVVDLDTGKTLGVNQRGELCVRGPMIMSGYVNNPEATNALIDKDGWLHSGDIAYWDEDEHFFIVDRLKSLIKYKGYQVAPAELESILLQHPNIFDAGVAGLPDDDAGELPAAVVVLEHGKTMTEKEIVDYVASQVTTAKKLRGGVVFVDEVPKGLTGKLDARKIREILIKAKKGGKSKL
Thyrotropin receptor (Homo sapiens), sequence (P16473 whole entry, looked up): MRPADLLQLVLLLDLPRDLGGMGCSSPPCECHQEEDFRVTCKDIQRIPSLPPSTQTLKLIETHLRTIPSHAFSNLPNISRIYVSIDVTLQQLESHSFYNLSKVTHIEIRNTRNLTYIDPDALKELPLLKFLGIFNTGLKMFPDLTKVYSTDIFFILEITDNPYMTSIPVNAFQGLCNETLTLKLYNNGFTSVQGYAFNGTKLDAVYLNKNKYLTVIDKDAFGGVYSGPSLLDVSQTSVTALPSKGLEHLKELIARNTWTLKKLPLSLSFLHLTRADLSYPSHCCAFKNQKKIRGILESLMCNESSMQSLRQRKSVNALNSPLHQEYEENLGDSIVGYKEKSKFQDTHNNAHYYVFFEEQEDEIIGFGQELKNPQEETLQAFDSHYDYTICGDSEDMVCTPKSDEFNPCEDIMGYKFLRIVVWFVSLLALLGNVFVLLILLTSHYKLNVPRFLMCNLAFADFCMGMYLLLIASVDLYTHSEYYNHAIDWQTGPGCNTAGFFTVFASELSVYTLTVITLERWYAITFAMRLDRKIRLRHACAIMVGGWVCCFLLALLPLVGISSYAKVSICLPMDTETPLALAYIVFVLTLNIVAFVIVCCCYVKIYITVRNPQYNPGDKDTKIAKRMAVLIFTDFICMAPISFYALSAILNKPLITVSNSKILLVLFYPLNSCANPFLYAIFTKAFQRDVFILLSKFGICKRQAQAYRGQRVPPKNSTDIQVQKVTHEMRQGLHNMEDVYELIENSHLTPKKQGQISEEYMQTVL

For `CCCC(=O)Cl`, the Potency result in test [1], in test [2], in [3], in test [4], in [5] and in test [6] was “inactive” in each case. In addition, the Potency result in [7], in test [9], in test [10] and in test [11] was “inactive” each time. In addition, the result in test [8] was inactive.

Consider `c1ccoc1`, for which the Potency result in test [1], in test [2], in test [3], in test [4], in test [5] and in test [6] was “inactive” each time. Further, the Potency result in test [12], in test [7], in [9], in [10], in test [11] and in test [13] was “inactive” each time. Also, in [8], the call was inactive.

As for `C/C(=C\c1ccccc1)[N+](=O)[O-]`, the Potency in test [1] was 27.3 µM (active); in test [4], 30.6 µM (active); in test [15], 30.6 µM (active); in test [17] it was 24.3 µM (active). For the same compound, the Potency entry in test [14], in test [16] and in test [13] was “inactive” each time. For the same compound, the call in test [8] was inactive. In addition, the activity change, positive = activation in test [18] is -68.3% (inactive).

For the compound `C=CCOC(C)=O`, the Potency result in [1], in test [2], in [3], in test [4], in test [5] and in [6] was “inactive” each time. In addition, the Potency entry in [12], in [7], in test [9], in test [10], in test [11] and in [13] was “inactive” each time. In addition, the compound was called inactive in [8].

As for `CO/N=C(/C(=O)OC)c1ccccc1COc1ccccc1C`, the Potency result in [1], in test [2], in [4], in test [19], in [5] and in test [16] was “inactive” each time. The Potency entry in test [6], in test [12], in [7], in [10], in test [11] and in test [13] was “inactive” each time. The results for the Potency in [14], in test [9] and in [17] were 7.7 µM (active), 2.84 µM (active) and 1.54 µM (active), respectively. The outcome in [8] was inactive. Further, the activity change, positive = activation in [18] was -47.7% (inactive).

For the compound `Cl/C=C\C[N+]12CN3CN(CN(C3)C1)C2`, the Potency result in test [1], in test [2], in test [4], in test [14], in test [5] and in test [15] was “inactive” in each case. Further, the Potency entry in test [16], in test [6], in test [7], in [9], in [17] and in test [10] was “inactive” in each case. The Potency result in test [13] is “inactive”. The Potency in test [19] was 61.1 µM (active). Also, in [8], the outcome was inactive. Also, in [18], the activity change, positive = activation was -0.401% (inactive).

Take `O=[N+]([O-])c1cc(C(F)(F)F)cc([N+](=O)[O-])c1Cl`: the Potency in test [1] is 34.5 µM (active); in [17] it was 61.4 µM (active). Besides, the Potency result in test [2], in test [3], in test [19], in test [14], in test [15] and in test [16] was “inactive” in each case. In addition, the Potency result in [6], in test [7], in test [9] and in test [10] was “inactive” throughout. Also, in test [8], the outcome was inactive. The activity change, positive = activation in [18] is -42.9% (inactive).

In the case of `CCn1cc[n+](C)c1`, the Potency result in test [1] was “inactive and 30.9 µM (active)”; in test [5] it was “inactive and 55 µM (active)”; in [9], “inactive and 102 µM (active)”; in test [11], “inactive and 1.75 µM (active)”. Moreover, the Potency entry in test [2], in [12], in [7], in test [10] and in [13] was “inactive” each time. Besides, in [8], the result was inactive.

In the case of `Cn1sc(Cl)cc1=O`, the Potency entry in [2], in [3], in test [4], in [19], in test [14] and in [5] was “inactive” in each case. The Potency result in test [15], in [16], in test [6], in [9], in test [17] and in [10] was “inactive” throughout. Further, the Potency result in test [11] and in test [13] was “inactive” in each case. For the same compound, the result in test [8] was inactive. Also, the activity change, positive = activation in [18] was 1.6% (inactive).
